# Values joined by “and” are separate entries in the source; they are usually repeats but may differ in a detail not shown here. Equal entries are not always repeated. The campaign covered roughly 430,000 compounds. About 2,600 (0.6%) were called active. No stated cut-off is given here; in the data, active means inhibition mostly above about 37% (no sharp cut-off); inactive means mostly below about 20%. Only a selection was taken, and actives are over-represented in it overall.
# Tested on: PriA–SSB C-terminal tail interaction (Klebsiella pneumoniae)
# Assay: inhibitors of Klebsiella pneumoniae PriA binding to SSB C-terminal tail, primary screen, biochemical, AlphaScreen (AID 1272365);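 on inhibition: plate controls were negative control peptide for no effect and reference peptide for full effect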
# Settings: AlphaScreen SSBct-PriA binding, biotinylated peptide; at 33 µM, stronger effect = higher value
row,SMILES,inhibition
1,Cc1cccc(CCNS(=O)(=O)c2ccc3c(c2)NC(=O)CO3)c1,1.31% (inactive)
2,CCCCc1ccc(Nc2c(C(=O)N3CCSCC3)cnc3nc(C)ccc23)cc1,-6% (inactive)
3,COc1ccc2nc(N(CCN3CCOCC3)C(=O)c3ccccc3S(C)(=O)=O)sc2c1,0% (inactive)
4,CC(NC(=O)c1ccccc1)C(c1ccccc1)N(C)C (centres undefined),25% (inactive)
5,COc1cc(OC)cc(-c2noc(-c3cc(-c4cc(C)ccc4C)n[nH]3)n2)c1,-13% (inactive)
6,C[C@H](O)CN1CCN(C(=O)c2nc3ccccc3s2)CC1,-1% (inactive)
7,c1ccc(CN2CCC(N=C3NN=C(c4ccc5c(c4)OCCO5)CS3)CC2)cc1,49.7% (active)
8,Cc1ccc(NC2=NC(c3ccccc3)n3c(nc(C)cc3=O)N2)cc1 (centres undefined),-5.57% (inactive)
9,O=[N+]([O-])c1cc(C(F)(F)F)ccc1NCCc1ccncc1,-11.2% (inactive)
10,CN(C)CCN(C(=O)c1cc2cc([N+](=O)[O-])ccc2s1)c1nc2cc3c(cc2s1)OCO3,28% (inactive)
11,COc1ccc(OCc2nc(-c3ccccn3)n[nH]2)cc1,101% (active)
12,Cc1cc(-c2csc(Nc3ccccn3)n2)c(C)o1,2% (inactive)
13,COC(=O)Nc1nc(CC(=O)Nc2ccccc2OC)cs1,-13% (inactive)
14,Cc1cc(NC(=O)CSc2nnc(-c3ccc(Cl)s3)o2)no1,43.9% (active) and 1% (inactive)
15,O=C(Cc1csc(SCc2ccc(Cl)cc2)n1)Nc1ccc2c(c1)OCO2,1% (inactive)
16,CCSc1ccccc1C(=O)N1CCN(c2ncnc3c2nnn3C)CC1,-12% (inactive)
17,O=C(COc1ccccc1[N+](=O)[O-])NC1CC1,-0.67% (inactive)
18,CCOC(=O)c1sc(NC(=O)CSc2nnc(CNC(=O)c3ccc(Cl)cc3Cl)n2C)c(C(=O)OCC)c1C,5% (inactive) and -12% (inactive)
19,Cc1ccc(N2CCn3c2nc2c3c(=O)n(CCN3CCOCC3)c(=O)n2C)cc1Cl,0% (inactive)
20,CN1CCN(C(=O)c2ccc(-c3ccc(Br)cc3)o2)CC1,39% (active) and 2.72% (inactive)
21,CC(=O)[C@@H](C(=O)N(C)C)n1cnc2c(cnn2-c2cccc(Cl)c2)c1=O,-12% (inactive)
22,CN(C)c1ccc(/C=N\NC(=O)c2ccccc2O)cc1,-18% (inactive)
23,Cc1ccc(SCCC(=O)Nc2nc(-c3ccc4c(c3)OCCO4)cs2)cc1,8% (inactive)
24,CCC(=O)Nc1c(C)nc2scc(C)n2c1=O,13% (inactive)

row,SMILES,inhibition
1,CCOc1ccc(N(CC)S(=O)(=O)c2cccc3nsnc23)cc1,4.13% (inactive)
2,COc1cc(N2CCN(C(=O)Nc3ccc(F)c(Cl)c3)CC2)nc(C)n1,-8% (inactive)
3,COCCN1CCCc2ccc(NC(=O)c3ccc(OC)cc3)cc21,45% (inactive)
4,CCN(CC)CCOc1ccc2c(c1)C(=NNC(=O)c1ccccn1)c1cc(OCCN(CC)CC)ccc1-2,42.9% (active)
5,CC1CCN(c2oc(-c3ccccc3F)nc2C#N)CC1,42.8% (active)
6,O=C(CSc1nc2c(c(=O)[nH]1)CN(Cc1ccc(F)cc1)CC2)Nc1ccc(F)c(Cl)c1,0% (inactive)
7,Cc1cc2ncc(NC(=O)NCCOc3ccccc3)cn2n1,-12% (inactive)
8,CC(=O)N1N=C(c2ccncc2)OC1(Cc1ccccc1)Cc1ccccc1,-8.22% (inactive)
9,COCCn1c(SCc2nc(-c3ccc(F)cc3)no2)nc2ccsc2c1=O,-36% (inactive)
10,Cc1cnc2n(c1=O)C[C@H](C(=O)Nc1ccc(OC(F)(F)F)cc1)CS2,-1% (inactive)
11,Cc1ccc(S(=O)(=O)c2c(N)n(N=Cc3ccco3)c3nc4ccccc4nc23)cc1,11% (inactive)
12,O=C(COc1ccc(Cl)cc1Cl)NCC(=O)N/N=C\c1cccs1,-6% (inactive)
13,CC(=O)N(C)c1ccc(OC[C@@H](O)CN(c2ccc(C)cc2)S(=O)(=O)c2ccc(C)cc2)cc1,-17% (inactive)
14,c1ccc(Cc2nnc(-c3ccc4c(c3)OCCO4)o2)cc1,-10% (inactive)
15,N#Cc1nccnc1O[C@H]1CCCN(C(=O)c2ccc3nc[nH]c3c2)C1,-19% (inactive)
16,CC(C)c1nnc(NC(=O)/C=C/c2cccs2)s1,-6% (inactive)
17,N#Cc1nc(-c2ccco2)oc1N1CCN(C(=O)c2ccccc2F)CC1,9% (inactive)
18,COc1ccc(-c2cc(C3CCN(c4ncccc4[N+](=O)[O-])CC3)[nH]n2)cc1,47.3% (active)
19,COc1ccccc1CCNC(=O)CSc1nnc2ccc(-c3cccnc3)nn12,-8.11% (inactive) and 15% (inactive)
20,O=C(COc1ccc(F)cc1)Nc1ccc2c(c1)N(C(=O)c1ccco1)CC2,0% (inactive)
21,O=C(CCN1C(=O)C2C3C=CC(C3)C2C1=O)Nc1ccccc1F (centres undefined),-14.1% (inactive)
22,Cc1nc2oc(-c3ccccc3)nc2cc1NC(=O)c1cc(=O)c2ccccc2o1,-8% (inactive)
23,C=CC(=O)Nc1ccc(Nc2ccnc(Nc3ccc(N4CCN(C)CC4)cc3)n2)cc1,56.7% (active)
24,COCCN1CCCc2ccc(NC(=O)c3cccc(OC)c3)cc21,53% (inactive)

row,SMILES,inhibition
1,O=C(NCCCn1ccnc1)c1cc2c(s1)CCCC2,44.7% (active)
2,CN(C)c1nn(CC(=O)NCc2ccc3c(c2)OCO3)cc1-c1ccc(Cl)cc1,1% (inactive)
3,Cc1cc(C)c(C#N)c(SCCC(=O)NCCc2ccccc2)n1,0% (inactive)
4,Cc1noc(C)c1CC(=O)NCCn1cnc2ccsc2c1=O,-1% (inactive)
5,C/C(=N\Nc1ccc(S(N)(=O)=O)cc1[N+](=O)[O-])c1cccs1,inactive
6,Cc1cc(NC(=O)COC(=O)COc2ccc(Cl)cc2C)c([N+](=O)[O-])cc1C,10.3% (inactive)
7,O=C(C1CC=CCC1)N1CCCC(S(=O)(=O)c2ccc(F)cc2)C1 (centres undefined),-14% (inactive)
8,CCOc1ccc(-c2cn(S(=O)(=O)c3cccc4nsnc34)nc2N)cc1,40.5% (active)
9,O=[N+]([O-])c1ccccc1NCc1ccccc1Cl,-2.79% (inactive)
10,O=C(CSc1ccc(-c2ccccn2)nn1)Nc1ccccc1,90.4% (active)
11,COc1ccc(S(=O)(=O)N2CCOCC2)cc1NC(=O)Cc1coc2cc(C)ccc12,-2.71% (inactive)
12,CCOC(=O)c1sc(=NC(=O)CCCSc2ccc(OC)cc2)n(C)c1C,2% (inactive)
13,COc1ccc(C(=O)CSc2nccn(-c3ccc(C)cc3)c2=O)cc1,8% (inactive)
14,CCCn1c(=N)n(CC(=O)c2ccc(Cl)c(Cl)c2)c2ccccc21,-3.72% (inactive)
15,CS(=O)(=O)N1CCCCC1C(=O)Nc1nc(-c2ccccn2)cs1 (centres undefined),79% (active)
16,Brc1ccc(-c2nn[nH]n2)cc1,-6.63% (inactive)
17,CC(=NNC(=O)c1c[nH]c2ccccc12)c1ccccn1,75.7% (active)
18,O=C(CSc1nnc(-c2ccc3c(c2)OCCO3)o1)Nc1nc(-c2ccccc2)cs1,-3% (inactive)
19,N#CCSc1ncc(-c2ccc(Br)cc2)n1-c1ccc(F)cc1,7% (inactive)
20,Cc1cccc(N2CCN(C(=O)CCc3csc4nc(-c5ccccc5)cn34)CC2)c1,-16% (inactive)
21,NC(=O)c1ccccc1NC(=O)c1cccn(Cc2cccc(F)c2)c1=O,4% (inactive)
22,Cc1cc(-c2nnc(NC(=O)c3ccc(C(=O)c4ccccc4)cc3)o2)nn1C,3% (inactive)
23,CCOC(=O)c1c(NC(=O)c2c(F)cccc2F)sc2c1CCN(C(=O)OCC)C2,-7% (inactive) and -12% (inactive)
24,CSc1ccccc1NC(=O)C(=O)NC[C@]1(O)CCc2ccccc2C1,-6% (inactive)

row,SMILES,inhibition
1,O=C(ON=Cc1ccc(N2CCCCC2)c([N+](=O)[O-])c1)c1c(F)cccc1F,41.1% (active)
2,COc1ncc(NC(=O)Nc2ccc(C)c(Cl)c2)c(N(C)C)n1,10% (inactive)
3,O=C(COc1ccccc1)N1CCN(c2ccc(-c3ccco3)nn2)CC1,-12% (inactive)
4,COc1ccc(C)cc1NC(=O)Cc1csc(NS(=O)(=O)c2ccccc2)n1,6% (inactive)
5,CCCN1CCCc2cc(CCNC(=O)c3ccco3)ccc21,56% (active)
6,O=C(NCC(O)(c1ccccc1)C(F)(F)F)C(=O)Nc1ccccc1 (centres undefined),-3% (inactive)
7,O=C(NCc1cccs1)NCc1cccnc1-c1ccsc1,-6% (inactive)
8,CSc1ccc(-c2ccccn2)nn1,148% (active)
9,COc1cc(OC)c(OC)cc1/C=C1/C(=O)NC(=N)N1C,-14.1% (inactive)
10,COc1ccc(OC)c(C(=O)Nc2ccc3nc(N4CCN(C)CC4)sc3c2)c1,6% (inactive) and -21% (inactive)
11,COc1cc2nc(SCc3cc(=O)n4cc(Cl)ccc4n3)n3nc(C)nc3c2cc1OC,-5% (inactive)
12,Cc1ccc(NC(=O)C2CCCN2S(=O)(=O)c2cccc3cccnc23)c(C)c1 (centres undefined),-5.79% (inactive)
13,c1ccc(-c2ccc(-c3csc4ncnc(N5CCCCCC5)c34)cc2)cc1,-3% (inactive)
14,Cc1cnc(-c2ccccn2)nc1N,151% (active)
15,O=C(Nc1ccc(OC(F)(F)F)cc1)C(=O)Nc1ccccc1[N+](=O)[O-],4% (inactive)
16,O=C(Nc1ccccc1-c1ccc(=O)[nH]n1)c1ccncc1,-12% (inactive)
17,O=C(CN1CC(=O)Oc2ccccc21)OCC(=O)c1ccc(Cl)c(Cl)c1,93.6% (active)
18,Oc1c(CN2CCCC2)cc(Cl)c2cccnc12,103% (inactive)
19,Cc1cc(=O)n(CC(=O)Nc2ccc(C(F)(F)F)cc2)c(-c2ccncc2)n1,-28% (inactive)
20,O=C1COc2ccc(C(=O)COC(=O)c3ccccc3Cl)cc2N1,-1.39% (inactive)
21,Cc1c(C(=O)Nc2nc(-c3ccccn3)cs2)cccc1[N+](=O)[O-],25.8% (inactive)
22,CSc1cccc(-c2nnc(NC(=O)c3ccc(Cl)s3)o2)c1,11% (inactive) and 4% (inactive)
